According to PubChem BioAssay AID2763 (National Center for Advancing Translational Sciences (NCATS), 2010):
Results filed as inconclusive are left out. Activity calls are given as the source filed them. The call rests on the fitted dose curve; in most records, active means well fitted inhibition curve with a large enough effect; inconclusive means small, poorly fitted or top-dose-only effect, or effect the other way; inactive means no such curve, though single readings can be large or run the other way.

Experiment: Concentration response confirmation VP16 counterscreen for inhibitors of ROR gamma transcriptional activity; further: nearly all actives have a fitted effect of over 70% in size
Details: Drosophila S2 Gal4-VP16 UAS-luciferase, luminescence, 20 h; series mostly up to 46.1 µM
Text: NIH Molecular Libraries Probe Production Network [MLPCN] NIH Chemical Genomics Center [NCGC] MLPCN Grant: R03 DA026211-01 Assay Provider: Dan Littman, New York University Assay Overview: The retinoic acid-related orphan receptor (ROR) gamma is a transcription factor that has a central role in the differentiation of Th17 cells, a subset of T helper cells that secrete the inflammatory cytokines IL-17, IL-17F, and IL-22. Th17 cells have been implicated in graft versus host disease, autoimmune disease and asthma. ROR gamma is induced in naive T helper cells in the presence of TGF-beta combined with IL-6, IL-21, or IL-23, and thereafter directs the expression of the Th17 lineage cytokines. To identify nonspecific inhibitors, a Drosophila Schneider cell line was stably transfected with two vectors: a gene expressing a fusion of the Gal4 DNA binding domain and the transactivation domain of the viral transcription factor VP16, under the control of the metallothionine promoter and a Photinus luciferase reporter regulated by the Gal4 binding site enhancer, UAS. […] Small molecule inhibitors that inhibit components common to the RORgt and VP16 assays, such as the Gal4 DNA binding domain or the UAS luciferase reporter, will be active in both assays and thus scored as nonspecific.
Assay Protocol Summary: For screening, 600 cells in 4 uL/well were dispensed into white solid 1536-well plates (Grenier) using a solenoid-based dispenser. Following transfer of 23 nL compound or DMSO vehicle by a pin tool, the plates were incubated 1 hr at ambient temperature, and 1 uL/well copper sulfate (700 uM final concentration) was added. The plates were centrifuged 15 s at 1000 RPM and incubated 20 hr at ambient temperature. After addition of 1.5 uL Photinus luciferase detection reagent, the plates were incubated 10 min at ambient temperature and then read by an ViewLux (Perkin Elmer) to detect luminescence.
Potency means the concentration at half of the fitted maximal effect.

For `OC(COCc1ccc(Cl)cc1)CN1CC=C(c2ccccc2)CC1` (stereo not drawn), which Potency is on record?
The Potency was “inactive”.

For `O=C(Nc1ncc(Cc2ccccc2)s1)C1=NCCN1`, which Potency is on record?
The Potency was 19.9 µM (active).

Which Potency does the source give for `COc1cc(C(=O)N/N=C/C23CC[C@@H](O)CC2(O)CC[C@@H]2[C@@H]3CCC3(C)C(C4=CC(=O)OC4)CCC23O)ccc1O` (stereo partly drawn) here?
Its Potency is “inactive”.

Which Potency does the source give for `CCCCNS(=O)(=O)c1ccc(OCC(=O)N2CCN(Cc3ccc4c(c3)OCO4)CC2)cc1` here?
Its Potency is 22.3 µM (active).

With `CCCNS(=O)(=O)c1ccc(OCC(=O)N2CCN(Cc3ccc4c(c3)OCO4)CC2)cc1` as the compound, how does the Potency read?
Its Potency is 25 µM (active).

For `Cc1cc(S(=O)(=O)NC(C)C)ccc1OCC(=O)N1CCN(Cc2ccc3c(c2)OCO3)CC1`, which Potency is on record?
Its Potency is 11.2 µM (active).

For `Cn1ncnc2c(=O)n(C)c(=O)nc1-2`, which Potency is on record?
Its Potency is 0.445 µM (active).

With `O=C(c1ccco1)c1cn(Cc2ccccc2Cl)c2ccccc12` as the compound, how does the Potency read?
The Potency was “inactive”.
